Most compounds without a hit are left out; they make up all but 12% or so of the library.
Pf growth 48h: inhibits P. falciparum growth in the first generation, 48 h. P. falciparum luciferase growth in erythrocytes, 48 h. Potency, µM (top dose mostly 28.7 µM), inactives show at the highest dose activity change, negative = inhibition, actives largely listed as inhibitors. 310,000 tested, 5.9% active; note: % is set by controls: 0 for no effect and ±100 for the full control effect
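Growth was read as firefly luciferase luminescence after a 48 h, 37 C, 5% CO2 exposure of compounds to reporter-bearing P. falciparum cultures (0.1% parasitemia, 2% hematocrit final) in Albumax-supplemented RPMI 1640.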
Pf growth 96h: P. falciparum growth inhibition at 96 hour, primary screen for plastid delayed-death inhibitors. 320,000 tested, 6.9% active. Potency, µM (titrated, usually from 28.7 µM), for the others: top-dose activity change, negative = inhibition, most hits filed as inhibitors. P. falciparum luciferase reporter growth, 96 h; note: % is set by controls: 0 for no effect and ±100 for the full control effect
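Compounds incubated with erythrocytes infected by luciferase-expressing P. falciparum (2% hematocrit, 0.05% parasitemia final) for 96 hours, 37 C in 5% CO2. Growth inhibition scored as decreased luciferase luminescence.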
AmpC inh detg: blocks E. coli AmpC beta-lactamase in detergent assay; AmpC hydrolysis of nitrocefin, absorbance 480 nm, 0.01% Triton; Potency, µM (highest dose often 114 µM), inactives show at the highest dose activity change, negative = inhibition, usual class: inhibitors; 370,000 tested, 0.041% active; AID 485294;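 note: 0% = no-compound wells and -100% = no-enzyme wells; nearly all actives have a fitted effect of over 25% in size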
Target sequence (P00811 whole entry, looked up): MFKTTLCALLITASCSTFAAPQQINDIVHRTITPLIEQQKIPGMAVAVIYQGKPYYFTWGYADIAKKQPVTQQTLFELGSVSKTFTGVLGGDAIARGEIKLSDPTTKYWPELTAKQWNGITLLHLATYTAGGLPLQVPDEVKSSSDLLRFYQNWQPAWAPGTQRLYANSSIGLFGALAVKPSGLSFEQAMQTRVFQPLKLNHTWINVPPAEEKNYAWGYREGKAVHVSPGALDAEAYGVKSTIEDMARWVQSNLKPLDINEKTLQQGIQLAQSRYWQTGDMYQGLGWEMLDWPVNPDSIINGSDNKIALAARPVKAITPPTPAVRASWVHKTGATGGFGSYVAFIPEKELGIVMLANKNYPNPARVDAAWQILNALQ
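20 mM phosphate pH 7.0 + 0.01% (detergent screen) or 0.0001% Triton X-100; 5.3 nM AmpC reagent; cpd preinc 15 min RT; nitrocefin (800 uM stock) to start; A480 q20 s × 4 min; Activity was normalised to no-enzyme and no-compound control wells.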
SARS PLpro yeast: blocks SARS-CoV papain-like protease in a yeast assay. S. cerevisiae expressing SARS-CoV PLpro, growth rescue. Potency, µM (top dose mostly 32.9 µM), for inactives: top-dose activity, positive = growth rescue, hits mostly activators. 330,000 tested, 0.19% active; calls by dose curve; note: 0% is about no effect; nearly all actives have a fitted effect of over 55% in size
AmpC inh no detg: blocks E. coli AmpC beta-lactamase in detergent-free assay; P00811; AmpC nitrocefin hydrolysis, absorbance 480 nm, 0.0001% Triton; Potency, µM (top dose mostly 57.1 µM), for inactives: top-dose activity change, negative = inhibition, usual class: inhibitors; 330,000 tested, 0.52% active;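 note: plate controls were no compound for no effect and no enzyme for full effect; nearly all actives have a fitted effect of over 20% in size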
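20 mM phosphate pH 7.0 + 0.01% (detergent screen) or 0.0001% Triton X-100; 5.3 nM AmpC reagent; cpd preinc 15 min RT; nitrocefin (800 uM stock) to start; A480 q20 s × 4 min; Activity was normalised to no-enzyme and no-compound control wells.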
Sm TGR block: inhibitors of Schistosoma mansoni thioredoxin glutathione reductase. Potency, µM (highest dose often 114 µM), for inactives: top-dose activity change, negative = inhibition, most hits filed as inhibitors. Q962Y6. 360,000 tested, 3% active. AID 485364. purified TGR, DTNB reduction, TNB absorbance 405 nm; note: % is set by controls: 0 for no effect and ±100 for the full control effect; nearly all actives have a fitted effect of over 60% in size
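First, TGR (20 nM dispensed) and NADPH were mixed with compound. Second, a 15 min room-temperature incubation followed. Third, further NADPH and then DTNB were added to start the reaction. Finally, TNB absorbance was monitored kinetically.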
* marks the source's active call; other numbers are inactive results; ? = inconclusive; · = no result given; [ ] = dose if it differs, or a comment. Unless noted, calls come from the whole dose curve; as a rule, active = well fitted curve in the direction sought with a large enough effect; inconclusive = small, poorly fitted or top-dose-only effect, or another doubt; inactive = no such curve, though single readings can be large; an effect the other way counts as inactive or inconclusive. Potency is the fitted concentration of half-maximal effect.

SMILES | Pf growth 48h | Pf growth 96h | AmpC inh detg | SARS PLpro yeast | AmpC inh no detg | Sm TGR block
Clc1ncnc2scc(-c3ccccc3)c12 | ? | ? | -3% | -6% | -18% | 1%
O=C(CN1CCN(CCN2C(=O)c3cccc4cccc(c34)C2=O)CC1)c1ccc(F)cc1 | 15µM* | 1µM* | -2% | -13% | 94% | ?
O=C(COC(=O)c1ccccc1C(=O)c1ccc(Cl)c([N+](=O)[O-])c1)NC1CC1 | -2% | 2% | -6% | 6% | 4% | 22µM*
Cc1c(O)c(CN(C)C)cc2c1oc(=O)c1ccccc12 | 4.1µM* | 2.1µM* | 1% | -1% | -14% | -34%
Cc1ccc(NC(=O)c2ccc(NC(=O)N3CCSc4ncccc43)cc2)c(Cl)c1 | · | · | -1% | · | · | 1%
Cc1ccccc1Nc1nc(-c2sc(NC(=O)c3ccc([N+](=O)[O-])cc3)nc2C)cs1 | ? | 13µM* | -5% | 1% | -42% | 2%
Cc1c(C(=O)NCc2ccccc2Cl)sc2nc[nH]c(=O)c12 | · | · | -5% | · | · | -6%
Cn1cc(C(=O)Nc2ccc(Cl)cc2)c(C(F)(F)F)n1 | -3% | 30% | 2% | 10% | -22% | ·
Cc1ccc(C(=O)N/N=C/c2c(O)ccc3ccccc23)cn1 | 3.7µM* | 8% | -4% | -10% | -11% | -5%
COCCSc1ccccc1C(=O)Nc1ccccc1C#N | 10% | -11% | -3% | -1% | -13% | 1%
CCCn1c(Cc2ccccc2)nnc1SC(C)C(=O)NC1CC1 (configuration not stated) | ? | -4% | -1% | -2% | -6% | -1%
COc1ccc(CCNC(=O)C2CCCN(S(=O)(=O)c3ccc(F)cc3)C2)cc1 (configuration not stated) | ? | ? | -1% | -1% | 15% | 89µM*
CN(Cc1cn(Cc2ccccc2)nc1-c1ccc2c(c1)OCO2)Cc1nccn1C | ? | 15µM* | 5% | -1% | 71% | -5%
Cn1cc(C(=O)N2CCN(c3cccc(Cl)c3)CC2)c(=O)c2cc(S(=O)(=O)N3CCOCC3)ccc21 | -14% | 12µM* | -14% | 11% | 157% | -13%
CCNC(=S)N(Cc1cc2cc(C)cc(C)c2[nH]c1=O)C1CCCC1 | ? | 6.6µM* | -11% | 6% | 33% | 1%
COc1ccc(CCNC(=O)CS(=O)(=O)c2cn(CC(=O)N(C(C)C)C(C)C)c3ccccc23)cc1OC | ? | 10µM* | 1% | 4% | 103% | -27%
Cc1cc(C)nc(N/C(=N\S(=O)(=O)Cc2ccccc2)Nc2ccc(F)c(Cl)c2)n1 | -8% | 9.3µM* | ? | -11% | -26% | 0%
O=C(O)c1ccc2c(c1)C(=O)N([C@H](Cc1ccc(F)cc1)C(=O)O)C2=O | ? | 19% | -11% | 3% | -18% | -5%
Cc1ccc(-c2nnn(CC(=O)N(Cc3cccs3)C(C(=O)NC(C)(C)C)c3ccc(C)o3)n2)o1 (configuration not stated) | -7% | · | -1% | ? | -12% | -22%
CC1(C)CC2CC(C)(CN2S(=O)(=O)c2ccc(C(=O)Nc3cccc(S(=O)(=O)N4CCOCC4)c3)cc2)C1 (configuration not stated) | 2.9µM* | ? | -7% | 27% | 24% | 0%
Cc1cc(C)c2oc(-c3cccc(NC(=O)c4cc5ccccc5o4)c3)nc2c1 | · | · | 14% | · | · | 7%
CC(C)Cn1nc(NC(=O)C2CCCO2)c2cc3ccccc3nc21 (configuration not stated) | ? | ? | ? | -1% | 23% | 2%
COc1ccc(NC(=O)C2=C(C)Nc3ncnn3C2c2ccc(O)cc2)cc1 (configuration not stated) | · | · | 2% | · | · | 1%
CSc1nnc(NC(=O)c2cc(=O)c3cc(C)c(C)cc3o2)s1 | · | · | 12% | · | · | 1%
CC(=O)Nc1ccc(-c2nnc(SCC(=O)NCc3ccco3)n2C)cc1 | · | 6.6µM* | -10% | 7% | -3% | -16%
SMILES | Pf growth 48h | Pf growth 96h | AmpC inh detg | SARS PLpro yeast | AmpC inh no detg | Sm TGR block
CCCC(=NC(C)CC)C1=C(O)CC(c2ccccc2)CC1=O (configuration not stated) | 2.9µM* | ? | ? | -6% | 16% | -3%
O=C(Nc1ccc(S(=O)(=O)N2CCCCC2)cc1)c1ccco1 | ? | -8% | 5% | 1% | -22% | 0%
Cn1c(SCc2nc3ccccc3[nH]2)nnc1-c1cccnc1 | 8% | 1.9µM* | 7% | 2% | -25% | -2%
CCOC(=O)Nc1ccc2c(c1)N(C(=O)N1CCN(C)CC1)c1ccccc1CC2 | 12µM* | 0% | 3% | -1% | 117% | 16%
CCS(=O)(=O)c1ncc(Cl)c(C(=O)Nc2ccc(S(=O)(=O)N3CCC(C)CC3)cc2)n1 | 15% | 64% | ? | -26% | 0% | 0.45µM*
Cc1cccc(Oc2coc3cc(OCC(=O)NC4CCCCC4)ccc3c2=O)c1 | · | · | -2% | · | · | -2%
CC(=O)NC1=NN(C(C)=O)C(C)(c2ccc3ccccc3c2)S1 (configuration not stated) | 2.9µM* | 69% | 0% | ? | 16% | 3%
O=C(C(NS(=O)(=O)c1cccs1)c1ccccc1)N1CCN(c2ccccc2)CC1 (configuration not stated) | ? | 12µM* | -3% | -2% | -25% | -2%
O=C1CC(c2ccc(O)c(O)c2)Oc2cc(O)cc(O)c21 (configuration not stated) | 35% | ? | 1% | 0% | -36% | 40µM*
CC1CCCCC1NCC#CCOc1ccc(Cl)cc1 (configuration not stated) | -23% | 7% | 0% | 2% | -2%[2.29 µM] | -21%
Cc1ccc2nc(N(Cc3cccnc3)C(=O)CCS(=O)(=O)c3ccccc3)sc2c1 | · | · | -1% | · | · | ?
O=C(O)c1ccc(S(=O)(=O)N[C@H](Cc2ccc(C(F)(F)F)cc2)C(=O)O)cc1 | 21% | -5% | 6% | 2.8µM* | -17% | 6%
C[C@H](NC(=O)c1ccccc1Cl)C(=O)OCc1cn2cc(Cl)ccc2n1 | 2% | 2% | 2% | -20% | ? | 6%

Screens deposited in PubChem by National Center for Advancing Translational Sciences (NCATS).
